Screening results (PubChem)
Most compounds without a hit are left out; they make up all but 3.6% or so of the library.
HSF1 activator: increases HSF-1 driven luciferase reporter signal; NIH3T3-HGL HSF-1 luciferase reporter, MG132, 8 h; 100% = twice DMSO control signal; activation, % at 9 µM; hit rate 1.7% among 300,000; AID 504408;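 active = mean replicate activation of at least 50% with a set share of replicates each reaching 50%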;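 also: 0% = median of the neutral control wells and 100% = twice that signal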
TROY signal inh: TROY signaling inhibition; Q293 LMP1-TROYcd NF-kB luciferase reporter, 4 h; inhibition, % at 10 µM; hit rate 0.98% among 360,000;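 active = compounds whose plate-normalised and pattern-corrected inhibition of the luciferase reporter signal at the single screening dose is 50% or more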
HSF1 inh: HSF1 inhibition | hit rate 0.77% among 300,000 | AID 2098 | activity change, negative = inhibition, % at 7.5 µM (by protocol) | NIH3T3-HGL HSE-luciferase, MG132-induced, luminescence 8 h; active compounds read low;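 active = more than half of replicate wells show activity change below -50%, luminescence cut by over half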;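 also: luciferase reports HSF-1 transcriptional activity via heat shock element; 0% = median of DMSO wells and -100% = zero luminescence signal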
TWEAK Fn14 block: inhibitors of TWEAK-Fn14 interaction signaling; inhibition, % at 10 µM; TWEAK-stimulated Fn14 reporter cells, luciferase luminescence, 8 h; AID 1159606; hit rate 2% among 360,000; in the data active = inhibition above about 50%
EBV LMP1 NFkB: inhibitors of Epstein-Barr LMP1-induced NF-kappaB reporter. inhibition, % at 12.5 µM. LMP1-induced NF-kappaB luciferase reporter cells, luminescence. hit rate 0.69% among 350,000; in the data active = inhibition above about 41%;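 also: 0% = neutral control wells and 100% = reference inhibitor control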
LGR2 inh: Drosophila LGR2 receptor signaling inhibition | HEK293 LGR2, CRE-luciferase, bursicon-stimulated, 4 h | inhibition, % at 9.99 µM | hit rate 0.35% among 380,000 | AID 720647;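 active = drop in luminescence signal, shown as inhibition above about 50% in the replicate tests, limit read from the data, passing the limit was not always enough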;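 also: agonist challenge used bursicon conditioned medium at about half maximal strength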
* hit, by the source's call.

For c1ccc(COc2cccc(-c3cc4nc(NCCCn5ccnc5)ccn4n3)c2)cc1 the results were TROY signal inh 38, TWEAK Fn14 block 12 and LGR2 inh 80*.
Cc1ccc2nc(N(CCCN(C)C)C(=O)c3sc4ccccc4c3Cl)sc2c1 was read as HSF1 activator 1, TROY signal inh 50*, HSF1 inh 4, TWEAK Fn14 block 73*, EBV LMP1 NFkB 7 and LGR2 inh 7.
For CC(=O)[C@H]1CC[C@H]2[C@@H]3CC=C4C[C@@H](OS(=O)(=O)O)CC[C@]4(C)[C@H]3CC[C@]12C the results were TROY signal inh 4, TWEAK Fn14 block -7, EBV LMP1 NFkB 0 and LGR2 inh 7.
For COc1ccc(CN2C[C@@H](O)COC[C@@H]3O[C@@H](CC(=O)N4CCc5ccccc5C4)CC[C@H]32)cc1 the results were LGR2 inh 12.
For C[C@@H]1CN([C@@H](C)CO)S(=O)(=O)c2ccc(C#Cc3ccccc3F)cc2O[C@H]1CN(C)CC1CCOCC1 the results were LGR2 inh 31.
Screening O=C(CC1SC(=NCCc2ccccc2)N(/N=C/c2cccs2)C1=O)Nc1ccc(Cl)cc1 (stereo unspecified) returned HSF1 activator 69*, TROY signal inh -52, HSF1 inh 36, TWEAK Fn14 block 4, EBV LMP1 NFkB -1 and LGR2 inh -20.
`O=C(COC(=O)Cn1cnc2ccccc21)Nc1cc2c(cc1Cl)C(=O)c1ccccc1C2=O` gave HSF1 activator 74*, TROY signal inh -41, HSF1 inh 52, TWEAK Fn14 block -79 and EBV LMP1 NFkB -26.
Screening COc1cc(OC)cc(C(=O)O/N=C(\N)c2cccc(C)c2)c1 returned HSF1 activator 24, TROY signal inh -57, HSF1 inh 15, TWEAK Fn14 block -27, EBV LMP1 NFkB -6 and LGR2 inh -40.
Screening Cc1[nH]c2ccc(-c3nnc(SCC(=O)c4ccc(F)cc4)o3)cc2c1C returned HSF1 activator -64, TROY signal inh 2, HSF1 inh -60*, TWEAK Fn14 block -43, EBV LMP1 NFkB 10 and LGR2 inh -9.
Screening COc1cccc2sc3cc(C#CC4(O)CCCCC4)ccc3c(=O)c12 returned TROY signal inh -70, TWEAK Fn14 block 13, EBV LMP1 NFkB -11 and LGR2 inh 98*.
Screening Cc1nn(C)c(Oc2ccccc2)c1CCNS(=O)(=O)c1ccc(Cl)cc1 returned HSF1 activator 55*, TROY signal inh 13, HSF1 inh 9, TWEAK Fn14 block 23 and EBV LMP1 NFkB 9.
O=C(CCNC(=O)c1ccco1)NCCc1c[nH]c2ccccc12 was read as TROY signal inh -19, TWEAK Fn14 block 0, EBV LMP1 NFkB -3 and LGR2 inh 8.
For CCNC(=O)C[C@@H]1CC[C@@H]2[C@H](COc3ccc(NC(=O)c4ccc(F)cc4)cc3C(=O)N2C)O1 the results were LGR2 inh 2.
CSc1ccccc1C(=O)Nc1ccc2c(c1)OCCO2 was read as HSF1 activator 11, TROY signal inh -40, HSF1 inh 3, TWEAK Fn14 block -34 and EBV LMP1 NFkB -6.
`COC(=O)c1ccc(N2CCN(C(C)=O)CC2)c(NC(=O)COc2ccccc2C)c1` gave HSF1 activator -72, TROY signal inh 7, HSF1 inh -64*, TWEAK Fn14 block -5, EBV LMP1 NFkB -1 and LGR2 inh 2.
CCCC(=O)Nc1ccc(C(=O)O)cc1NC(=O)CCC was read as HSF1 activator -8, TROY signal inh -14, HSF1 inh -4, TWEAK Fn14 block 103* and EBV LMP1 NFkB -14.
Cn1cnnc1Sc1nc([N+](=O)[O-])nn1C was read as HSF1 activator 7, TROY signal inh -4, HSF1 inh 1, TWEAK Fn14 block -9, EBV LMP1 NFkB -1 and LGR2 inh -9.
`CCc1nc2ccccc2c(C(=O)OCC(=O)Nc2cccc(S(=O)(=O)NC3=NCCCCC3)c2)c1C` gave HSF1 activator -11, TROY signal inh 60*, HSF1 inh 6, TWEAK Fn14 block 80*, EBV LMP1 NFkB 30 and LGR2 inh 42.
For Clc1ccc2nc(-c3ccc4c(c3)OCO4)cn2c1 the results were HSF1 activator 45, TROY signal inh 0, HSF1 inh 7, TWEAK Fn14 block 73*, EBV LMP1 NFkB 60* and LGR2 inh 86*.
